PTHR1 agonist – qHTS for PTHR1 Agonists: Primary Screen; AID 743266, 2014; Parathyroid hormone/parathyroid hormone-related peptide receptor (Homo sapiens), Q03431; actives 0.075% (n = 410,000); HEK293 GP2 PTHR1 cells, GloSensor cAMP luminescence, 1 h; Potency, µM (top dose mostly 115 µM), without a hit: at the highest dose activation, usual class: activators; also: nearly all actives have a fitted effect of over 55% in size
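HEK-293-derived GP2 cells expressing PTHR1 and a GloSensor cAMP reporter, 3,000/well, plated overnight, given luciferin plus IBMX (each 0.5 mM as added) for 1 h at 37 °C, then compound for 1 h at 37 °C. Luminescence was read after 15 min at room temperature.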
GLP1R ag – qHTS of GLP-1 Receptor Agonists; HEK293 GLP-1R CRE-luciferase, luminescence, 4-6 h; cells express a hypersensitive GLP-1R form; actives 0.007% (n = 380,000); Glucagon-like peptide 1 receptor (Homo sapiens), P43220; Potency, µM (titrated, usually from 45.6 µM), for the others: at the highest dose activation, most hits filed as activators; also: % of control where 0% means no effect
Target sequence (P43220 whole entry, looked up): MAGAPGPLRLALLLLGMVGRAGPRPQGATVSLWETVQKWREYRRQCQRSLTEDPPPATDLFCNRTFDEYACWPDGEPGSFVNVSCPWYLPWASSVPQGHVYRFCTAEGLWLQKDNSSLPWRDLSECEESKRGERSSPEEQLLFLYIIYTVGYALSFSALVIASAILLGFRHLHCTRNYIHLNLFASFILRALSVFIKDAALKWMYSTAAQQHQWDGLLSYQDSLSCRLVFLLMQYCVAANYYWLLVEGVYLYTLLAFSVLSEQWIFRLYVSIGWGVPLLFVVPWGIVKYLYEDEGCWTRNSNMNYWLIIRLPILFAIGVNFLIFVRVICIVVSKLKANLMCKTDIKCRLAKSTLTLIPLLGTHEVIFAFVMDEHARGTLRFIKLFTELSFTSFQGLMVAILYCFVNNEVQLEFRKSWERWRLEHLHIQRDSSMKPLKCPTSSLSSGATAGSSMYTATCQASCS
GLP-1R inv ag – qHTS of GLP-1 Receptor Inverse Agonists (Inhibition Mode) | AID 624417, 2012 | actives 1.6% (n = 410,000) | HEK293 GLP-1R CRE-luciferase, luminescence, 24 h; GLP-1R form is constitutively active | Glucagon-like peptide 1 receptor (Homo sapiens), P43220 | Potency, µM (top dose mostly 38.3 µM), inactives show at the highest dose activity change, negative = inhibition, usual class: inhibitors; also: % is scaled to controls: 0 for no effect and ±100 for the full control effect; nearly all actives have a fitted effect of over 55% in size
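Luminescence readout: a drop in cAMP-driven luciferase signal flags inverse agonism at a constitutively active GLP-1R stably expressed in HEK293. Compound exposure lasted 24 hr at 37 deg C, 5% CO2.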
GLP1R cytotox – qHTS of GLP-1 Receptor Inverse Agonists: Cytotox Screen | HEK293 cAMP-luciferase reporter cells, luminescence, 24 h | Potency, µM (highest dose often 38.3 µM), inactives show at the top dose activity change, negative = inhibition, usual class: inhibitors | actives 0.13% (n = 410,000);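 also: loss of luciferase light is scored as toxicity; % is scaled to controls: 0 for no effect and ±100 for the full control effect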
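Here, cytotoxicity is scored as loss of luminescence. The MLSMR collection was tested on cells seeded in medium containing 10% Nu serum, with a 24 hr compound exposure preceded by 12 hours of culture.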
* = called active by the depositor; i = inactive; ? = inconclusive; nt = no result given; [ ] = another dose, or the depositor's remark. An excerpt weighted towards active compounds, which were near 1.7% of everything screened. Calls follow the shape of the dose curve; as a rule, active = well fitted curve in the direction sought with a large enough effect; inconclusive = small, poorly fitted or top-dose-only effect, or another doubt; inactive = no such curve, though single readings can be large; an effect the other way counts as inactive or inconclusive. Potency is read from the fitted curve at half-maximal effect.

SMILES | PTHR1 agonist | GLP1R ag | GLP-1R inv ag | GLP1R cytotox
Cc1[nH]nc2c1-c1nc3ccccc3nc1C(C)(C)C2 | 28µM* | 10% | 2% | 4%
CCNC(=S)NN=C1c2ccccc2-c2ccccc21 | -23% | 27% | ? | ?
O=C(c1ccccc1)c1cc([N+](=O)[O-])ccc1N1CCOCC1 | i | ? | ? | 11µM*
CN(CC(O)COc1ccccc1F)C1CCCCC1 (configuration not stated) | -13% | 14% | 16% | 16%
O=C(NCc1ccccc1Cl)c1ccc(CS(=O)(=O)c2ccc(Br)cc2)o1 | -96% | nt | 10µM* | 5%
S=C(NCCc1ccccc1)NCC(c1ccco1)N1CCCCC1 (configuration not stated) | i | 23% | 7.1µM* | -24%
Cn1c(=O)n(CCc2ccccc2)c(=O)c2c1nc1n2CCCN1CCc1ccccc1 | -24% | -43% | 2.2µM* | -9%
CC1(C)CC2(OC2c2ccccc2)C(=O)c2ccccc21 (configuration not stated) | -27% | 7% | -20% | 3%
CCCCNc1c(-c2cccc(-c3ccc(OC)cc3)c2)nc2cc(C)ccn12 | -93% | -9% | 11µM* | 2%
Cc1nc(N2CCCC2)c2c(C(=O)Nc3ccc(Br)cc3F)c(C)oc2n1 | -13% | nt | ? | -1%
Oc1c(N=Nc2ccccn2)ccc2ccccc12 | -32% | -17% | ? | 5µM*
CC1(C)CC2CC(C)(CN2S(=O)(=O)c2ccc(C(=O)Nc3ccc(S(=O)(=O)N4CCOCC4)cc3)cc2)C1 (configuration not stated) | -35% | 1% | 11µM* | 11%
Nc1nc2[nH]cc(CCc3ccc(C(=O)NC(CCC(=O)O)C(=O)O)cc3)c2c(=O)[nH]1 (configuration not stated) | nt | 2% | nt | nt
Cc1cc(C(=O)NCCC(c2ccccc2)c2ccccc2)c(C)o1 | i | 0% | 8.9µM* | -1%
CC(C)(CNC(=O)Cc1ccc(Br)cc1)N1CCOCC1 | 18% | 7% | -6% | -3%
CCN1C(C(=O)c2ccccc2)=C(OC(=O)c2ccccc2OC)c2ccccc2S1(=O)=O | -51% | nt | 10µM* | ?
C[C@@H](CCc1ccccc1)NC[C@H](O)c1ccc(O)c(C(N)=O)c1 | nt | 19% | nt | nt
CCCN(CCC)c1nc2ccccc2nc1C(C#N)C(=O)OC(C)COC (configuration not stated) | i | 17% | 10µM* | 4%
NCCCC[C@H](NC(=O)[C@@H]1CCCN1C(=O)[C@@H]1CSSC[C@H](NC(=O)CNC(=O)CNC(=O)CN)C(=O)N[C@@H](Cc2ccc(O)cc2)C(=O)N[C@@H](Cc2ccccc2)C(=O)N[C@@H](CCC(N)=O)C(=O)N[C@@H](CC(N)=O)C(=O)N1)C(=O)NCC(N)=O | nt | 0% | nt | nt
O=S(=O)(c1ccccc1)N1CCN(C(c2ccccc2)c2ccc(OC(F)(F)F)cc2)CC1 (configuration not stated) | -36% | 0% | 10µM* | 4%
CC(=O)Nc1ccc(NC(=O)c2ccc(-c3c(C)noc3C)c3ccoc23)cc1 | i | 0% | 6% | -5%
CC1=NN(C(=O)c2ccccc2Br)C(O)(c2ccc(Cl)cc2)C1 (configuration not stated) | -24% | 11% | 3.2µM* | 4%
CC(C)(C)c1ccc(C(=O)Nc2ccccc2C(=O)OCc2cc(=O)n3ccsc3n2)cc1 | 7% | nt | 28% | 2%
Cc1ccc(C(=O)O/N=C(\N)c2ccccn2)c(Cl)c1 | -32% | -8% | 1.1µM* | ?
Cc1ccc(N(C(=O)c2nsc(Cl)c2Cl)C(C(=O)NC2CCCC2)c2ccc(O)cc2)cc1C (configuration not stated) | -17% | 5% | ? | -1%
COc1ccc(NC(=O)Cn2c(=O)n(CCCC(=O)NCc3ccccc3OC)c(=O)c3ccccc32)cc1Cl | -34% | 0% | 20% | -1%
COC(=O)c1ccccc1NC(=O)CSc1nc2sc3c(c2c(=O)[nH]1)CCCC3 | i | nt | 13% | 2%
CCC1(c2ccccc2)SCC(c2ccccc2)=NC1=O (configuration not stated) | -7% | 9% | 3.2µM* | -8%
